# Values without a mark were called inactive. Inconclusive results are not listed. Where a call stands in place of a potency, no number is given. The source made the active and inactive calls. The call rests on the fitted dose curve; in most records, active means well fitted curve in the direction sought with a large enough effect; inconclusive means small, poorly fitted or top-dose-only effect, or another doubt; inactive means no such curve, though single readings can be large; an effect the other way counts as inactive or inconclusive.
# What was measured:
# [1] = target: Glutathione peroxidase 1 (Homo sapiens) (UniProt P07203); test: Primary qHTS Assay for Inhibitors of Recombinant Selenoprotein Glutathione Peroxidase 1 (GPX1) (AID 1845191); further: nearly all actives have a fitted effect of over 65% in size
# How it was run: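 GPX1 10 nM, GR 100 nM, GSH 1 mM, NADPH 0.5 mM, CHP 0.5 mM (final). 30-min cpd preincubation, RT. Ex340/Em450 read t=0, t=15 min.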
# [2] = target: Phospholipid hydroperoxide glutathione peroxidase GPX4 (Homo sapiens) (UniProt P36969); test: Primary qHTS Assay for Inhibitors of Recombinant Selenoprotein Glutathione Peroxidase 4 (GPX4) (AID 1845192); further: nearly all actives have a fitted effect of over 65% in size; on activity change, negative = inhibition: series mostly up to about 50 µM
# How it was run: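 qHTS, GR-coupled: GPX4 200 nM + cpd 30 min RT → GSH 1 mM, NADPH 0.5 mM, GR 100 nM → CHP 0.5 mM start; fluor 340/450 at t0 and t15 min; no-enzyme wells as control.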
# [3] = target: Luciferin 4-monooxygenase (Photinus pyralis) (UniProt P08659); test: Primary firefly luciferase (FLuc) qHTS assay for identification of artifact compounds. (AID 1845220); further: nearly all actives have a fitted effect of over 60% in size; further: potency means the concentration at half of the fitted maximal effect; on activity change, negative = inhibition: series mostly up to about 54 µM
# How it was run: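 Reaction readout was CCD-imaged luminescence, taken 5 min after adding 10 nM purified firefly enzyme to compound-treated wells holding 10 uM luciferin and ATP in pH 7.6 buffer.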
# [4] = Primary fluorescence-based thiol-reactive (MSTI) qHTS assay for identification of artifact compounds. (AID 1845221); further: nearly all actives have a fitted effect of over 65% in size; further: potency means the concentration at half of the fitted maximal effect;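 on activity change, negative = thiol reactive: series mostly up to about 54 µM; thiol-reactive compounds lower the probe fluorescence signal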
# How it was run: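 Curve-fitted percent inhibition (4-parameter Hill) derived from fluorescence, Ex 525/Em 598 nm, scaled with Acetyl-MSTI and MSTI; 1 h incubation at room temperature.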
# [5] = system: Nanoluciferase (engineered Oplophorus gracilirostris luciferase); test: Primary Nanoluciferase (NLuc) qHTS assay for identification of artifact compounds. (AID 1845222);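 further: NLuc secreted into diluted conditioned medium of S16 cells; series mostly up to about 54 µM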
# How it was run: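 Concentration-response data were obtained by luminescence after 5 min with Nano-Glo substrate at 1:100. The enzyme was diluted S16 NLuc-expressing cell medium, preincubated with compound for 15 min at RT. Curves were fitted with a 4-parameter Hill model.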
# [6] = Primary redox qHTS assay for identification of artifact compounds. (AID 1845223)
# How it was run: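 Redox-cycling detection via DTT (250 uM final) oxidation coupled to Amplex Red (25 uM)/HRP (250 mU/mL) in HBSS. 15 min preincubation plus 30 min after DTT, room temperature. Ex/Em 525/598 nm; 4-parameter Hill fit against DMSO and 10 uM DA3003.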
# Chain of Glutathione peroxidase 1 (Homo sapiens) (P07203 whole entry, looked up): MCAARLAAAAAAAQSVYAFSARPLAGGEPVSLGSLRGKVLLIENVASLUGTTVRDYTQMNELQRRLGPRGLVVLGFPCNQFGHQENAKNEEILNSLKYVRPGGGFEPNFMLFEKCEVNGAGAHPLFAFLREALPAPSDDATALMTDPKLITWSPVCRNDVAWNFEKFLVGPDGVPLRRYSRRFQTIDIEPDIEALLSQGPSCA
# Chain of Phospholipid hydroperoxide glutathione peroxidase GPX4 (Homo sapiens) (P36969 whole entry, looked up): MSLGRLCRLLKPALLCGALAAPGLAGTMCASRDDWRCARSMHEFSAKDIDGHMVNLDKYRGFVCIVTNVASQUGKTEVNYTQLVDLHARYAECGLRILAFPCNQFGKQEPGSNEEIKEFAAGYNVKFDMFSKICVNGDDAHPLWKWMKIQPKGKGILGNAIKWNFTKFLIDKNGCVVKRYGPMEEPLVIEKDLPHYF
Compound,Potency [1],Potency [2],Potency [3],Potency [4],Potency [5],Potency [6],outcome [3],"activity change, negative = thiol reactive [4]","activity, negative = inhibition [5]",redox activity (% of DA3003) [6],"activity change, negative = inhibition [3]"
CC1=C2CC3C(CCC3(C)O)C(C)(O)CC2OC1=O (stereo not drawn),inactive,inactive,inactive,23.8 µM (active),inactive,inactive,–,–,–,–,–
CC(C)/C=C1/NC(=O)C(C(C)C)n2c1nc1c(O)cccc1c2=O (stereo not drawn),inactive,inactive,inactive,inactive,inactive,inactive,–,–,–,–,–
N[C@@H](CCNCc1ccc(Cl)cc1)C(=O)N1CCCCC1,inactive,inactive,inactive,inactive,inactive,inactive,–,–,–,–,–
COc1ccc(-n2[nH]c3c(cnc4ccccc43)c2=O)cc1,inactive,inactive,inactive,4.74 µM (active),inactive,inactive,–,–,–,–,–
CCCC/C=C\CCCCCc1cc(=O)c2ccccc2n1C,inactive,inactive,inactive,inactive,inactive,inactive,–,–,–,–,–
COc1cc(C(=O)OC[C@H]2O[C@@H](OC(C)(C)C(=O)O)[C@H](O)[C@@H](O)[C@@H]2O)cc(OC)c1O,inactive,inactive,inactive,inactive,inactive,inactive,–,–,–,–,–
CNC(=O)c1ccc2c(c1)CCO[C@H]2CCN1CCN(c2ccc(C(N)=O)cc2)CC1,inactive,inactive,inactive,inactive,inactive,inactive,–,–,–,–,–
Fc1cccc(CN(C2=NCCN2)c2c(Cl)cccc2Cl)c1,inactive,inactive,inactive,inactive,inactive,inactive,–,–,–,–,–
C[C@]12CCC[C@](C)(C(=O)O)C1CCC13CC(CO)C(CCC12)C3 (stereo partly drawn),inactive,inactive,inactive,inactive,inactive,inactive,–,–,–,–,–
O=C(/C=C/c1ccc(O)c(O)c1)O[C@@H]1[C@@H](O)[C@H](OC2CCCCC2O)O[C@H](CO)[C@H]1O (stereo partly drawn),inactive,inactive,inactive,2.92 µM (active),inactive,inactive,–,–,–,–,–
C[C@@H]1O[C@@H](O[C@H]2[C@@H]3C=CO[C@@H](O[C@@H]4O[C@H](CO)[C@@H](O)[C@H](O)[C@H]4O)[C@@H]3[C@@]3(CO)O[C@@H]23)[C@H](O)[C@H](OC(=O)/C=C/c2ccc(O)c(O)c2)[C@H]1O,inactive,inactive,inactive,0.562 µM (active),inactive,inactive,–,–,–,–,–
COC(=O)C(CC1(O)c2ccccc2N2C(=O)C(C)(C)N(O)C21)n1cnc2ccccc2c1=O (stereo not drawn),inactive,inactive,inactive,inactive,inactive,inactive,–,–,–,–,–
COc1ccc(CC(=O)NCc2ccccc2-c2ccccc2C(=O)NCCc2cccnc2)cc1,inactive,inactive,inactive,inactive,inactive,inactive,–,–,–,–,–
COc1cc2nc(=NC(=O)c3cccnc3)n3c(c2cc1OC)NCC3,inactive,inactive,inactive,inactive,inactive,inactive,–,–,–,–,–
C=CC(C)(CC/C=C(\C)C(=O)OC[C@H]1O[C@@H](OC(C)(C=C)CC/C=C(\C)C(=O)O[C@H]2[C@H](O)[C@@H](O)[C@H](OC(C)(C=C)CC/C=C(\C)C(=O)O)O[C@@H]2CO)[C@H](O)[C@@H](O)[C@@H]1O)O[C@@H]1O[C@H](CO)[C@@H](O)[C@H](O)[C@H]1O (stereo partly drawn),inactive,inactive,–,–,–,–,inactive [at 11.6 µM],79.7% [at 11.5 µM],3.18% [at 11.6 µM],0.215% [at 11.5 µM],–
CC(C)C(O)(CO)CCO[C@@H]1O[C@H](CO[C@H]2OC[C@](O)(CO)[C@H]2O)[C@@H](O)[C@H](O)[C@H]1O (stereo partly drawn),inactive,inactive,inactive,inactive,inactive,inactive,–,–,–,–,–
FC(F)(F)Oc1ccc(-c2ccc3nnc(C(F)(F)F)n3c2)cc1,inactive,inactive,inactive,inactive,inactive,inactive,–,–,–,–,–
CC[C@@H](C)[C@H](N)C(=O)N1Cc2ccccc2C1,inactive,inactive,inactive,inactive,inactive,inactive,–,–,–,–,–
CC(=O)OC(C)C(C)(O)C(=O)O[C@@H]1CC[C@]2(C)CC(=O)C(=C(C)C)C[C@H]2[C@]1(C)OC(C)=O (stereo partly drawn),inactive,inactive,inactive,inactive,inactive,inactive,–,–,–,–,–
COc1cc(Cc2cnc(N)nc2N)c(C(C)C)cc1OC,inactive,inactive,inactive,inactive,inactive,inactive,–,–,–,–,–
CC1(C(=O)O)CCCC2(C)C3CCC4CC3(CCC12)CC4C(=O)O (stereo not drawn),inactive,inactive,inactive,inactive,inactive,inactive,–,–,–,–,–
CC(C)=C1CC2C(CCC2(C)O)C(C)(O)CC1=O (stereo not drawn),inactive,inactive,inactive,23.8 µM (active),inactive,inactive,–,–,–,–,–

Compound,Potency [1],Potency [2],Potency [3],Potency [4],Potency [5],Potency [6],outcome [3],"activity change, negative = thiol reactive [4]","activity, negative = inhibition [5]",redox activity (% of DA3003) [6],"activity change, negative = inhibition [3]"
COc1c2c(c(C)c3c1C(=O)OC3)OC1(C)CC(O)C34OC(O)(CCC3(C)C1C2)OC4(C)C (stereo not drawn),inactive,inactive,inactive,inactive,inactive,inactive,–,–,–,–,–
COc1cc(O)c2c(c1Cl)CC(C)OC2=O (stereo not drawn),inactive,inactive,inactive,inactive,inactive,inactive,–,–,–,–,–
OC[C@H]1O[C@@H](OCCc2ccccc2)[C@H](O)[C@@H](O)[C@@H]1O,inactive,inactive,inactive,11.9 µM (active),inactive,inactive,–,–,–,–,–
N#CN1CCC[C@@H](n2nc(-c3ccc(Oc4ccc(F)cc4F)cc3)c(C(N)=O)c2N)C1,inactive,inactive,inactive,inactive,inactive,inactive,–,–,–,–,–
CC1(C)CC[C@]2(C(=O)O)CC[C@]3(C)C(=CCC4[C@@]5(C)CC[C@H](O[C@@H]6O[C@H](C(=O)O)[C@@H](O)[C@H](O)[C@H]6O)C(C)(C)C5CC[C@]43C)C2C1 (stereo partly drawn),inactive,inactive,inactive,inactive,inactive,inactive,–,–,–,–,–
C/C=C(\C)C(=O)OC1CC2C(CC=C3CC(OC4CC(OC)C(OC5CC(OC)C(OC6CC(OC)C(OC7CC(OC)C(OC8CC(OC)C(OC9OC(CO)C(O)C(O)C9O)C(C)O8)C(C)O7)C(C)O6)C(C)O5)C(C)O4)CCC32C)C2(O)CCC(C(C)=O)C12C (stereo not drawn),inactive,inactive,–,–,–,–,–,7.96% [at 11.5 µM],4.2% [at 11.6 µM],12.2% [at 11.5 µM],2.55% [at 11.6 µM]
CC(C)(C)NS(=O)(=O)c1ccc(-c2ccc3[nH]nc(N)c3c2)cc1,inactive,inactive,inactive,7.52 µM (active),inactive,inactive,–,–,–,–,–
Cc1onc(-c2ccccc2Cl)c1C(=O)N(C)c1ccc(Cl)cc1,inactive,inactive,inactive,inactive,inactive,inactive,–,–,–,–,–
CC1=C(CO)CC(C(C)C2CCC3C4CC=C5CC(OC6OC(COC7OC(CO)C(O)C(O)C7O)C(O)C(O)C6O)CC(O)C5(C)C4CCC23C)OC1=O (stereo not drawn),inactive,inactive,inactive,inactive,inactive,inactive,–,–,–,–,–
CCNC(=O)OC1CCN(c2nncc3cc(OC)c(OC)cc23)CC1,inactive,inactive,inactive,inactive,inactive,inactive,–,–,–,–,–
CC1(C)CC=C(C#Cc2ccccc2)c2cc(/C=C/c3ccc(C(=O)O)cc3)ccc21,inactive,inactive,10.7 µM (active),inactive,inactive,inactive,–,–,–,–,–
Cc1occc(=O)c1O[C@@H]1O[C@H](CO[C@@H]2OC[C@](O)(CO)[C@H]2O)[C@@H](O)[C@H](O)[C@H]1O,inactive,inactive,inactive,inactive,inactive,inactive,–,–,–,–,–
C[C@@H](CC[C@@H]1[C@@]2(C)CCCC(C)(C)C2CC[C@@]1(C)O)CC(=O)O (stereo partly drawn),inactive,inactive,inactive,inactive,inactive,inactive,–,–,–,–,–
CN1C(=O)N(c2cc(Cl)cc(Cl)c2)C(=O)[C@@]1(C)Cc1ccc(Br)cc1,inactive,inactive,inactive,inactive,inactive,inactive,–,–,–,–,–
COc1ccc(C(=O)NCc2cc(C(C)C)no2)cc1OC1CCN(C)CC1,inactive,inactive,inactive,inactive,inactive,inactive,–,–,–,–,–
CC(C)NC(=O)c1ccc(C#Cc2ccncc2)cn1,inactive,inactive,inactive,inactive,inactive,inactive,–,–,–,–,–
COc1cc(O)cc(C)c1C(=O)O[C@H]1[C@@H](O)[C@@H](n2ccc(=O)[nH]c2=O)O[C@@H]1CO,inactive,inactive,inactive,inactive,inactive,inactive,–,–,–,–,–
CC(C)CC(=O)OC[C@@]1(O)C[C@@]23CC[C@H]4[C@@](C)(CCC[C@@]4(C)C(=O)O)[C@@H]2CC[C@@H]1C3,inactive,inactive,inactive,inactive,inactive,inactive,–,–,–,–,–
CC(=O)/C=C/[C@H]1[C@](C)(O)[C@@H](O)[C@H](O)C2C(C)(C)CCC[C@@]21C (stereo partly drawn),inactive,inactive,inactive,inactive,inactive,inactive,–,–,–,–,–
CN(C)CC(c1ccc(O)cc1)C1(O)CCCCC1 (stereo not drawn),inactive,inactive,inactive,inactive,inactive,inactive,–,–,–,–,–
C=C1CCC2C(C)(C(=O)OC)CCCC2(C)C1CCC1=CCOC1=O (stereo not drawn),inactive,inactive,inactive,inactive,inactive,inactive,–,–,–,–,–
